Assay [1] is described as follows: A High-Content qHTS Against Drug Library for the Identification of Small Molecules that Inhibit DYT1 Early Onset Primary Dystonia-Associated Cell Pathology (AID 1645839; calls by dose curve). In a few lines:
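Flp-In T-REx 293 cells with tetracycline-inducible EGFP-delE hTOR1A (WT EGFP-hTOR1A as reference), 800 cells/well; compound added with tetracycline, 48 h at 37 C. Fixed, permeabilized cells imaged; %pathology (punctate TorsinA) primary, cell count counterscreen.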
Background: In qHTS, concentration-response curves come from the screen itself.

Assay [2] deals with Cytochrome P450 2D6 (Homo sapiens) (UniProt P10635). As to the kind of experiment: Cytochrome P450 family 2 subfamily D member 6 (CYP2D6) small molecule antagonists: luciferase biochemical (cell-free) qHTS assay (AID 1645840). Also: nearly all actives have a fitted effect of over 55% in size. Put shortly:
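P450-Glo luminescent screen: recombinant CYP2D6 enzyme–proluciferin substrate mix preincubated with compound 10 min at room temperature, then NADPH regeneration added for 1 h at room temperature. Detection reagent added for 20 min; luciferin light read as relative luminescence units.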

The target in assay [3] is Cytochrome P450 2C9 (Homo sapiens) (UniProt P11712). Kind of assay: Cytochrome P450 family 2 subfamily C member 9 (CYP2C9) small molecule antagonists: luciferase biochemical (cell-free) qHTS assay (AID 1645842). Also: nearly all actives have a fitted effect of over 55% in size. Put shortly: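 Luminescence, after 20 min with luciferin detection reagent, reflected CYP2C9 turnover during a 1 h NADPH-driven reaction at 37C. Enzyme-substrate mix contained 0.4% bovine serum albumin and was preincubated with compound 10 min at room temperature.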
Sequence of Cytochrome P450 2C9 (Homo sapiens) (P11712 whole entry, looked up): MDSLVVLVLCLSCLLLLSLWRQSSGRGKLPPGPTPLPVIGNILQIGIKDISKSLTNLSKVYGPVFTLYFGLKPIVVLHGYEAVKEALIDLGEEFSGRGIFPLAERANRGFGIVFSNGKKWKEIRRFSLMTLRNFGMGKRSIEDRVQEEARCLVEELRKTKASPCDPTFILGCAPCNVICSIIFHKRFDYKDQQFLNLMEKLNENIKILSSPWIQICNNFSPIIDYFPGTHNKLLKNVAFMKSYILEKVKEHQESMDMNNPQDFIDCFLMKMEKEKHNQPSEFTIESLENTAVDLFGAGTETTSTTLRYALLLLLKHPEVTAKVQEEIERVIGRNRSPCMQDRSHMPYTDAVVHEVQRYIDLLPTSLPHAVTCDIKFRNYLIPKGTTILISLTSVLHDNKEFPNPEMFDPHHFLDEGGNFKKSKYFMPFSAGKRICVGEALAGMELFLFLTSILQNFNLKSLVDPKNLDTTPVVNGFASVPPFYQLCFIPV

A short description of assay [4]: Primary qHTS for inhibitors of nuclear receptor binding SET domain protein 2 (NSD2) in an isogenic RCH-ACV NSD2 p.E1099K mutant (9B) (AID 1645876; active = well fitted curve in the direction sought with a large enough effect; an effect the other way counts as inactive or inconclusive; also: nearly all actives have a fitted effect of over 70% in size).
The target of assay [5] is Cytochrome P450 3A4 (Homo sapiens) (UniProt P08684). As to the kind of experiment: Cytochrome P450 family 3 subfamily A member 4 (CYP3A4) small molecule antagonists: luciferase qHTS assay (AID 1645841). Also: nearly all actives have a fitted effect of over 45% in size. Put shortly: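 P450-Glo CYP3A4 enzyme with proluciferin substrate preincubated 10 min with compound at room temperature, then NADPH regeneration 1 h. Luciferin detection reagent added for 20 min; luminescence recorded. Ketoconazole positive control.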
Sequence of Cytochrome P450 3A4 (Homo sapiens) (P08684 whole entry, looked up): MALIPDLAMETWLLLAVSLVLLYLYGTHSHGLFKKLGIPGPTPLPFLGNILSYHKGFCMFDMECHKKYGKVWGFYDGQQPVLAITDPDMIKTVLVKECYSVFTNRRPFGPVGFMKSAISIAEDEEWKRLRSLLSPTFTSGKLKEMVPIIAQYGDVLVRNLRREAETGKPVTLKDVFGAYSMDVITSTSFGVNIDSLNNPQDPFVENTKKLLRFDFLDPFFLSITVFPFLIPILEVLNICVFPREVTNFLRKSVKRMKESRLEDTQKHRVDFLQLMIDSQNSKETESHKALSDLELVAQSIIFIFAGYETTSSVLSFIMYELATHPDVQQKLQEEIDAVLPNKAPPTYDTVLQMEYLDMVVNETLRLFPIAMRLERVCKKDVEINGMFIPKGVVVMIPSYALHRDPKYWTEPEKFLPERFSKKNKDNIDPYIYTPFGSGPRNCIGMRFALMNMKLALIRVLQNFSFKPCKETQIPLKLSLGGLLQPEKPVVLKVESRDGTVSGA

Results filed as inconclusive are left out. Calls of active or inactive are those of the source. Unless noted, calls follow the shape of the dose curve; as a rule, active = well fitted curve in the direction sought with a large enough effect in the repeat runs; inconclusive = weak or mixed curves; inactive = no such curve, though single readings can be large; an effect the other way counts as inactive or inconclusive.
Potency is read from the fitted curve at half-maximal effect.

Sequence of Cytochrome P450 2D6 (Homo sapiens) (P10635 whole entry, looked up): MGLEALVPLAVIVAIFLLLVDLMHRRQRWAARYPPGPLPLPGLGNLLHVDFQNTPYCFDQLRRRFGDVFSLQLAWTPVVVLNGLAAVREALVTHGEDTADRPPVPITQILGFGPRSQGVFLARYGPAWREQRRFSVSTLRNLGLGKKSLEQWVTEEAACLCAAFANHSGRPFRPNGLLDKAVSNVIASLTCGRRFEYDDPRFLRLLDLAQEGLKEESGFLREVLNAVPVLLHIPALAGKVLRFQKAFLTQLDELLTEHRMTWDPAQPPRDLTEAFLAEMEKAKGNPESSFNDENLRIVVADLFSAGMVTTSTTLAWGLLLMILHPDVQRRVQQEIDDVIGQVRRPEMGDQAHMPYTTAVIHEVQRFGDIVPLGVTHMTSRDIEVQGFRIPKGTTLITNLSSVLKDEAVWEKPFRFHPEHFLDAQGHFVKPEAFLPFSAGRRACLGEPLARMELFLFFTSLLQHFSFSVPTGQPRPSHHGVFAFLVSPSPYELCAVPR

With `CN1C(=O)c2ccccc2C1=O`, the Potency entry in assay [1], in assay [2], in assay [3] and in assay [4] was “inactive” in each case.

As to `CN1C(CSCC(F)(F)F)Nc2cc(Cl)c(S(N)(=O)=O)cc2S1(=O)=O` (configuration not stated), the Potency entry in assay [1], in assay [2], in assay [3] and in assay [4] was “inactive” throughout.

For the compound `O=C(O)Cn1c(=O)n(Cc2ccc(Br)cc2F)c(=O)c2ccc(Cl)cc21`, the Potency entry in assay [1], in assay [2] and in assay [4] was “inactive” each time.

As to `CNC(=O)c1c(I)c(NC(C)=O)c(I)c(C(=O)O)c1I`, the Potency entry in assay [1], in assay [2], in assay [3] and in assay [4] was “inactive” throughout.

Take `CCO[C@H](Cc1ccc(OCCc2ccc(OS(C)(=O)=O)cc2)cc1)C(=O)O`: the Potency entry in assay [1], in assay [2], in assay [3] and in assay [4] was “inactive” in each case.

Turning to `COC(=O)c1cc(Cl)c(NC(C)=O)cc1OC`, the Potency result in assay [1], in assay [2], in assay [3] and in assay [4] was “inactive” in each case.

In the case of `O=C(OCC1(COC(=O)c2cccnc2)CCCC(COC(=O)c2cccnc2)(COC(=O)c2cccnc2)C1O)c1cccnc1`, the Potency entry in assay [1], in assay [2] and in assay [4] was “inactive” each time. The Potency in assay [3] was 2450 nM (active).

In the case of `Cc1[nH]cnc1-c1ccc(Cl)cc1`, the Potency entry in assay [1] and in assay [4] was “inactive” in each case. The Potency in assay [2] was 17400 nM (active).

On to `Nc1ncnc2c1ncn2Cc1c(F)cccc1Cl`, for which the Potency result in assay [1], in assay [2], in assay [3] and in assay [4] was “inactive” throughout.

For `CN(C)CCOC(c1ccccc1)c1ccc(Br)cc1` (configuration not stated), the Potency in assay [2] is 275 nM (active). The Potency result in assay [3] was “inactive”.

With `CCC(C(=O)OCCN1CCOC(c2ccccc2)C1C)c1ccccc1` (configuration not stated), the Potency entry in assay [1] and in assay [4] was “inactive” in each case. Besides, the Potency in assay [3] is 2190 nM (active).

As for `COc1cc(C(=O)OC(COCCC(C)C)CN2CCOCC2)cc(OC)c1OC` (configuration not stated), the Potency result in assay [1] and in assay [4] was “inactive” in each case. Also, in assay [3], the Potency is 2190 nM (active).

In the case of `COC(=O)/C=C(/C)N`, the Potency entry in assay [1] and in assay [4] was “inactive” in each case.

As for `CCOC(=O)c1ccc(OCCN2C[C@H](O)[C@@H](O)[C@H](O)[C@H]2CO)cc1`, the Potency entry in assay [2], in assay [5], in assay [3] and in assay [4] was “inactive” in each case.

For `Cc1nc(C2CCCCC2)c(-c2ccc(S(N)(=O)=O)c(F)c2)o1`, in assay [1], the Potency result was “inactive”. The Potency in assay [3] was 2190 nM (active); in assay [4] it was 11900 nM (active).

Consider `C[C@H]1C[C@@H]2[C@H]([C@@H](O)C[C@@]3(C)[C@H]2CC[C@]3(O)C(=O)CO)[C@@]2(C)C=CC(=O)C=C12`, for which the Potency result in assay [1] and in assay [4] was “inactive” in each case.

On to `O=C(CCC1CCN(Cc2ccccc2)CC1)c1ccc2c(c1)NCCCC2`, for which the Potency in assay [2] was 9770 nM (active). Also, the Potency entry in assay [3] was “inactive”.

`NC(=O)COCCN1CCN(C(c2ccccc2)c2ccc(Cl)cc2)CC1` (configuration not stated): the Potency result in assay [1], in assay [3] and in assay [4] was “inactive” in each case.

Take `O=C1NC(c2ccccc2)(c2ccccc2)C(=O)N1COP(=O)(O)O`: the Potency entry in assay [1], in assay [3] and in assay [4] was “inactive” each time.

On to `COc1cc(S(N)(=O)=O)cc(C(=O)O)c1OC`, for which the Potency result in assay [1], in assay [3] and in assay [4] was “inactive” each time.

For `CCCC(=O)OCOC(=O)C1=C(C)NC(C)=C(C(=O)OC)C1c1cccc(Cl)c1Cl` (configuration not stated), the Potency entry in assay [1] and in assay [4] was “inactive” throughout. For the same compound, the Potency in assay [3] is 2040 nM (active).

Regarding `CC(C)C[C@H](NC(=O)CNC(=O)[C@H](Cc1ccc(O)cc1)NC(=O)[C@H](CO)NC(=O)[C@H](Cc1c[nH]c2ccccc12)NC(=O)[C@H](Cc1cnc[nH]1)NC(=O)[C@@H]1CCC(=O)N1)C(=O)N[C@@H](CCCN=C(N)N)C(=O)N1CCC[C@H]1C(=O)NCC(N)=O` (stereo in doubt), the Potency entry in assay [2] and in assay [3] was “inactive” each time.

As for `COc1ccc2cc(C=O)ccc2c1`, the Potency entry in assay [1] and in assay [4] was “inactive” in each case. In addition, the Potency in assay [3] was 12300 nM (active).

Consider `CCOC(=O)c1cc(=O)c2c(OCC(COc3cccc4oc(C(=O)OCC)cc(=O)c34)OC(=O)[C@@H](N)CCCCN)cccc2o1`, for which the Potency result in assay [1] and in assay [4] was “inactive” in each case.

Consider `CC(NN)c1ccccc1` (configuration not stated), for which the Potency result in assay [1] and in assay [4] was “inactive” in each case.

For `Cc1ccc(-c2ccccc2C#N)cc1`, the Potency result in assay [1] and in assay [4] was “inactive” each time.

In the case of `CCCCOCCOC(=O)c1cccnc1`, the Potency entry in assay [1] and in assay [4] was “inactive” throughout.

Consider `CC(C)(C)c1ccc(O)c(O)c1`, for which the Potency in assay [1] is 31600 nM (active); in assay [4], 2170 nM (active).

In the case of `Oc1ccccc1`, the Potency result in assay [1], in assay [3] and in assay [4] was “inactive” each time.

In the case of `CCc1cccc2c(CCO)c[nH]c12`, the Potency result in assay [1], in assay [3] and in assay [4] was “inactive” each time.

With `CCc1cc(S(=O)(=O)O)c2cc(C(C)C)cccc1-2`, the Potency result in assay [2] and in assay [3] was “inactive” throughout.

For `CCCCC/C=C\C/C=C\CCCCCCCC(=O)NC(C)c1ccccc1` (configuration not stated), the Potency was 3890 nM (active) in assay [2] and 1550 nM (active) in assay [3].

Regarding `O=C(O)c1ccccc1S`, the Potency result in assay [1], in assay [3] and in assay [4] was “inactive” each time.

Turning to `Oc1ccc(CCNCCCCCCNCCc2ccccc2)cc1O`, in assay [2], the Potency was 24500 nM (active). In assay [3], the Potency entry was “inactive”.

As to `Nc1ccc2cc3ccc(N)cc3nc2c1`, the Potency result in assay [2] and in assay [3] was “inactive” each time. The Potency in assay [5] is 4360 nM (active); in assay [4], 2370 nM (active).

With `Oc1cccc2[nH]ccc12`, the Potency in assay [2] is 15500 nM (active).

With `C/C(=C(/OCCOc1ccc(Cl)cc1)c1ccc(Cl)cc1Cl)n1ccnc1`, the Potency is 871 nM (active) in assay [2] and 550 nM (active) in assay [3].

As to `Cc1sccc1Br`, the Potency entry in assay [1], in assay [3] and in assay [4] was “inactive” throughout.

Source of the values: PubChem BioAssay (NCATS).
